Consider 60 compounds from PubChem BioAssay AID1347416 (National Center for Advancing Translational Sciences (NCATS), 2020).

About 1,600 (39%) of roughly 4,100 compounds were called active. Inconclusive results (about 25%) are left out. Calls come from the whole dose curve; as a rule, active = well fitted inhibition curve with a large enough effect; inconclusive = small, poorly fitted or top-dose-only effect; inactive = no such curve, though single readings can be large or run the other way. The list shows a part of the results.
% is set by controls: 0 for no effect and ±100 for the full control effect; potency is the fitted concentration of half-maximal effect.

The experiment is described as follows: qHTS Validation assay for Inhibitors of Plasmodium falciparum Dd2 growth in vitro. Note: nearly all actives have a fitted effect of over 70% in size. To be noted: P. falciparum Dd2 in RBCs, SYBR Green growth, 72 h; series mostly up to 28.7 µM; activity change, negative = inhibition: at the top concentration. The source says:
Malaria, a parasitic disease spread to humans through the bite of a Plasmodium infected Anopheles mosquito, continues to be a global health burden affecting millions of people, with an estimated 228 million cases and 405,000 deaths in 2018. Concerns about safety and limitations of current antimalarial treatments strongly emphasize the need to develop new therapeutic options. The scarce number of chemotypes and validated drug targets with efficacy against the liver stage, have hindered development of new antimalarials. To address this, a chemoprophylactic drug discovery effort was conducted through a combined phenotypic high-throughput asexual blood stage and liver stage screen, providing a robust foundation to identify liver-stage active lead chemotypes. Compounds were initially screened against Plasmodium falciparum Dd2 strain parasites using a in vitro SYBRGreen-1 based 72 hr proliferation assay to identify novel chemotypes to advance to liver stage assays. NIH/NCATS Early Translation Branch Assay Submitter (PI): Anton Simeonov Ph.D.
[…] Assay Protocol: PROTOCOL TABLE (as described by Inglese et al., 2007) SEQUENCE No. (e.g., 1, 2, 3, etc.); PARAMETER (e.g., Cells, Incubation, Reagent, etc.); VALUE; DESCRIPTION SEQUENCE, Parameter, Description 1; Reagent; 3 uL complete malaria growth medium, 1536 TC treated Black clear bottom plate 2; Controls; 23 nL positive control artesunate (300 nM final) to column 1; Neutral control DMSO to columns 2-4 3; Compound; 23 nL of compounds in dose response concentration (29 uM to 0.5 nM final) 4; Reagent; 5 uL malaria infected red blood cells (2.5% hematocrit final, 0.3% parasitemia 5; Time; 72 hours at 37C (5% O2, 5% CO2, 90% N2; 95% Rh) 6; Reagent; 2 uL lysis buffer/SYBRGreen-1, 25 sec shake immediately following dispense 7; Time; ~16 hours at 37C (5% O2, 5% CO2, 90% N2; 95% Rh) 8; Detector; EnVision (PerkinElmer) bottom read at 485/14nm excitation and 535/25 nm emission NOTES (numbers refer to sequence above): 1; Complete Malaria Growth Media: 1X RPMI-1640 w/L-glutamine, 5.5g/L Albumax II, 367 uM Hypoxanthine, 25 mM HEPES, 0.25% Sodium Bicarbonate, 35 uM Gentamicin sulfate 2; Controls were added using the Kalypsis Pintool (Wako USA) equipped with 1536 pinhead 3; Compounds were added in a 7-point, titration with a high final concentration of 29 uM by Pintool from seven inter-plate titrations of library plates and two DMSO control plates at the beginning and end (see Yasgar et al., 2008). 4; Red blood cells infected with Plasmodium falciparum Dd2 parasites were used. 6; Lysis buffer: 20 mM Tris-HCl, 10 mM EDTA, 0.16% Saponin, 1.6% Triton-X, 10X SYBR Green. REFERENCE: Inglese J, Shamu CE, Guy RK. 2007. Reporting data from high-throughput screening of small-molecule libraries. Nat Chem Biol. doi:10.1038/nchembio0807-438 Yasgar A, Shinn P, Jadhav A, Auld D, Michael S, Zheng W, Austin CP, Inglese J, Simeonov A. 2008. Compound Management for Quantitative High-Throughput Screening. J Lab Autom 13:79-89. doi:10.1016/j.jala.2007.12.004
In general terms: qHTS replaces the single test concentration by a dilution series.
As for `COc1cccc(NC(=O)CCSc2nc(-c3ccco3)cc(C(F)(F)F)n2)c1`, the “activity change, negative = inhibition” value was 0% (inactive).

As to `Cn1cnc(S(=O)(=O)N2CCCOCCNC(=O)[C@@H]3CCC[C@@H]32)c1`, the “activity change, negative = inhibition” value is 21.7% (inactive).

For `COc1cc(O)c(C(CCN2CCCCC2)c2ccc(N(C)C)cc2)c(OC)c1` (stereo not given), the Potency is 2.66 µM (active).

For `Cc1cc(Nc2ccc(Br)cc2)n2nc(C)nc2n1`, the Potency is 7.5 µM (active).

As to `CCOC(=O)c1c(NC(=O)c2ccccc2)sc2c(O)c(CN(CC)CC)ccc12`, the Potency was 0.15 µM (active).

Take `Cc1cccc(NC(=O)Cn2c(C)cc3nc4n(c(=O)c32)CCCCC4)c1C`: the “activity change, negative = inhibition” value is -16.8% (inactive).

In the case of `Cn1nc(C(F)(F)F)c(-c2ccc(F)cc2)c1NC(=O)Nc1ccc(F)cc1`, the Potency was 1.88 µM (active).

Regarding `COc1ccc([C@@H]2CN(C(=O)CCc3c(C)noc3C)C[C@H]2N(C)C)cc1`, the “activity change, negative = inhibition” value was 4.96% (inactive).

`CCN(CC)CC(O)COc1ccccc1C(=O)CCc1ccccc1` (stereo not given): the Potency is 1.5 µM (active).

In the case of `COc1ncc(-c2cc(C(=O)NCc3c(C)cc(C)[nH]c3=O)c3c(c2)N(C(C)C)CCO3)cn1`, the Potency is 9.44 µM (active).

In the case of `COc1ccc(-c2cn(C)c(=O)n3cc(COc4ccc(Cl)cc4)nc23)cn1`, the “activity change, negative = inhibition” value was 36.1% [at 43.1 µM] (inactive).

`COc1ccc2nc(C)cc(NCc3cccc(C(F)(F)F)c3)c2c1`: the Potency is 2.11 µM (active).

Turning to `c1ccc2sc(Sc3ncnc4sccc34)nc2c1`, the Potency is 0.944 µM (active).

On to `COc1ccccc1S(=O)(=O)Cc1ccc(C(=O)NCc2cccs2)o1`, for which the “activity change, negative = inhibition” value is 5.1% (inactive).

As for `CCN(CC)c1cc(C)c2cc(NC(=O)c3ccc(Br)o3)ccc2n1`, the Potency was 6.68 µM (active).

As to `O=C(O)c1cccc(C2CCCN(C(=O)c3ccccc3-n3cccn3)C2)c1` (stereo not given), the “activity change, negative = inhibition” value was 70.7% (inactive).

Take `CS(=O)(=O)N1CCC(OC2CCN(C(=O)Nc3cc(F)ccc3F)CC2)CC1`: the “activity change, negative = inhibition” value is 11.4% (inactive).

Turning to `COc1cc(/C=C(\C#N)c2nc3ccccc3[nH]2)cc(Cl)c1OCc1ccccc1Cl`, the Potency is 5.31 µM (active).

As to `COc1cccc(CN2CCCC(N3CCN(c4cccc(C(F)(F)F)c4)CC3)C2)c1O` (stereo not given), the Potency is 0.842 µM (active).

On to `CCOC(=O)COn1c(-n2nc(C)cc2C)nc2ccccc2c1=O`, for which the Potency is 9.44 µM (active).

On to `COc1ccc(CN2C[C@H]3CN(Cc4c[nH]c5ccccc45)CCN3C2=O)cc1`, for which the Potency is 3.85 µM (active).

As for `O=C(CCc1cc(Cl)no1)N1CCc2nc3cc(-c4ccccc4)[nH]n3c(=O)c2C1`, the “activity change, negative = inhibition” value was -14.8% (inactive).

With `O=C(Nc1cnc2ccccc2c1)c1cccc(-n2cnnn2)c1`, the Potency is 2.66 µM (active).

With `COCCCNc1nc2cc(OC)c(OC)cc2c2nc(-c3ccccc3)nn12`, the Potency was 0.237 µM (active).

For the compound `CCn1cc(CN2CCCC(COc3ccccc3C(=O)N3CCCC3)C2)c2ccccc21` (stereo not given), the Potency was 8.41 µM (active).

With `COc1ccc(C(=O)N2CCC(Cc3nc(-c4cccnc4)n[nH]3)C2)cc1F` (stereo not given), the “activity change, negative = inhibition” value was 18.9% (inactive).

With `NS(=O)(=O)c1ccc(CCNC(=O)c2ccc3nc(CCc4ccccc4)oc3c2)cc1`, the “activity change, negative = inhibition” value was 7.99% (inactive).

Turning to `Cc1nc(CN2C(=O)OC3(CCN(C(=O)c4ccc(Oc5ccccc5)cc4)CC3)C2(C)c2ccccc2)cs1` (stereo not given), the Potency is 13.3 µM (active).

Turning to `Cc1cc(Oc2c(C(F)(F)F)oc3c(CN4CCC(C)CC4)c(O)ccc3c2=O)cc(C)c1Cl`, the Potency was 0.75 µM (active).

`CCc1nc2c(c(-c3ccc(O)cc3)n1)CCN(Cc1ccc(OC(F)(F)F)cc1)CC2`: the Potency was 1.5 µM (active).

Regarding `COc1ccc(OC)c(C2Nc3c(C)cc(C)cc3-c3cc(C)nn32)c1` (stereo not given), the “activity change, negative = inhibition” value is -26.2% (inactive).

With `CC1(c2ccccc2)CC(c2ccccc2)=Nc2nonc2N1` (stereo not given), the Potency was 5.31 µM (active).

For the compound `Cc1cn2nc(C(=O)N3CCC(NC(=O)c4nccc5ccccc45)CC3)cc2c(=O)[nH]1`, the “activity change, negative = inhibition” value is 33.3% (inactive).

On to `CCCCC(O)(c1ccc(CC)cc1)C(CN1CCOCC1)c1ccccc1` (stereo not given), for which the Potency is 4.73 µM (active).

Regarding `COc1ccc(NC(=O)C(c2ccc(Cl)cc2)C(C)C)cn1` (stereo not given), the Potency is 1.88 µM (active).

As to `CCOc1ccc(Nc2nc(NCC3CCCO3)c3ccccc3n2)cc1` (stereo not given), the Potency was 1.88 µM (active).

As for `CCOc1c(CNCCSc2nnnn2C)cccc1OC`, the “activity change, negative = inhibition” value is -28% (inactive).

For the compound `CC(=O)N1Cc2ccccc2CC2(CCN(Cc3ccccn3)CC2)C1`, the “activity change, negative = inhibition” value was 17.5% (inactive).

Take `COc1ccc(-c2noc(-c3cccn3CC(=O)NC3CCCCC3)n2)cc1F`: the “activity change, negative = inhibition” value is 6.59% (inactive).

Turning to `Cc1ccncc1C(=O)NCC(=O)N1CCCCCNC(=O)CC1c1ccccc1` (stereo not given), the “activity change, negative = inhibition” value is 1.1% (inactive).

As to `COc1cc(OC)c(NC(=O)N2CCc3cc(S(=O)(=O)N4CCC(C)CC4)ccc32)cc1Cl`, the “activity change, negative = inhibition” value was 39.5% (inactive).

`O=C(Nc1ccc(N2CCCCC2)c(Cl)c1)c1ncn[nH]1`: the Potency was 4.73 µM (active).

As to `Cc1cccc(Nc2nc(NCc3ccco3)c3ccccc3n2)c1`, the Potency was 4.73 µM (active).

Turning to `Cc1ccc(NC(=O)CCSc2nc(-c3ccco3)cc(C(F)(F)F)n2)cc1F`, the “activity change, negative = inhibition” value was -6.22% (inactive).

As for `CCN(CC)C(=O)c1ccc(-c2nnc3ccc(NC(=O)C4CC4)cn23)cc1`, the Potency was 2.99 µM (active).

For the compound `CC(=O)Nc1ccc(CN2CC(N(C)c3ccccc3C)C2)cc1`, the Potency is 12.2 µM (active).

For `CC(=O)N1CCCN(C(=O)c2c[nH]c3ncccc23)CC1`, the “activity change, negative = inhibition” value is 39.5% [at 43.1 µM] (inactive).

For `Cc1ccccc1C(=O)NC(CC(C)C)C(=O)OCC(=O)c1c(N)n(C)c(=O)n(C)c1=O` (stereo not given), the Potency was 2.66 µM (active).

For `COc1cc(O)c(C(CCN2CCCCC2)c2cc(OC)c(OC)c(OC)c2)c(OC)c1` (stereo not given), the Potency is 2.66 µM (active).

In the case of `COc1ccc(C2=[N+](C)CCn3cccc32)c(OC)c1`, the Potency was 10.6 µM (active).

As for `COc1cc(/C=C(\C#N)c2nc3ccccc3[nH]2)ccc1OCc1ccc(F)cc1`, the Potency is 5.31 µM (active).

For the compound `O=c1cc(-c2ccccc2)[nH]c2ccc(F)cc12`, the Potency is 5.96 µM (active).

As for `COc1ccccc1CN1CCOCC2(C1)CN([S+](=O)([O-])c1ccccc1)C2`, the Potency is 12.2 µM (active).

As for `CC(C)c1noc(-c2cccn3c(CNC(=O)COc4ccc(F)cc4)nnc23)n1`, the “activity change, negative = inhibition” value is -0.867% (inactive).

Take `CC1CC(C)CN(C(=O)CCNC(=O)c2ccccc2Cl)C1` (stereo not given): the “activity change, negative = inhibition” value was 18.5% (inactive).

For `COc1ccccc1N1CCN(C(=O)c2ccc3c(c2)N(Cc2cc(C)ccc2C)C(=O)c2ccccc2S3(=O)=O)CC1`, the Potency is 9.44 µM (active).

As to `COC(=O)c1c(-c2c(Cl)cccc2Cl)noc1NC(=O)NN1CCCCC1`, the Potency was 2.37 µM (active).

With `CC(C)(Oc1nn(Cc2cccc(Cl)c2)c2ccccc12)C(=O)NCCN1CCOCC1`, the Potency was 5.31 µM (active).

With `COc1ccccc1N1CCN(C(c2cc3ccc(C)cc3[nH]c2=O)c2nnnn2C2CCCC2)CC1` (stereo not given), the Potency was 7.5 µM (active).

In the case of `CCOC(=O)c1c(-c2ccccc2)oc2ccc(O)c(CN3CCCC3)c12`, the Potency is 0.596 µM (active).
